Reference: PubChem BioAssay AID1159580 (chemical genetic matrix, 2015)
In all, about 5,500 compounds went through this assay and about 2,000 (36%) were called active. Roughly 18% stayed inconclusive and do not appear here. Rule as the data show it: active = normalized growth mostly below about 0.91 (no sharp cut-off); inconclusive = no clear call, values can overlap the other calls; inactive = mostly above about 0.92. The list shows a part of the results.

Assay: chemical genetic growth profiling, strain panel (AID 1159580);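 also: tested at 20 µM; growth read once vehicle control cultures reached saturation at 30 °C; 1 = growth at the plate median or of vehicle wells; lower values mean less growth of the strain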
Details: growth OD

Measured: normalized growth

O=c1[nH]cnc2c1ncn2C1O[C@H](CO)[C@@H](O)[C@H]1O (some centres undefined)
inactive: S. cerevisiae deletion strains, locus YJR075W, strain HOC1, active compounds read low 1.01 | S. cerevisiae deletion strains, locus YKL009W, strain mrt4, active compounds read low 0.979 | S. cerevisiae deletion strains, locus YKL068W, active compounds read low 1.01 | S. cerevisiae deletion strains, locus YKL085W, strain MDH1 (second series), active compounds read low 0.998 | S. cerevisiae deletion strains, locus YKL085W, strain MDH1, active compounds read low 0.998 | S. cerevisiae deletion strains, locus YKL160W, strain elf1, active compounds read low 0.986 | S. cerevisiae deletion strains, locus YKL190W, strain CNB1, active compounds read low 1 | S. cerevisiae deletion strains, locus YKR001C, strain vps1, active compounds read low 1.06 | S. cerevisiae deletion strains, locus YKR026C, strain gcn3, active compounds read low 0.984 | S. cerevisiae deletion strains, locus YKR091W, strain srl3, active compounds read low 0.986 | S. cerevisiae deletion strains, locus YLL001W, strain dnm1, active compounds read low 1.01 | S. cerevisiae deletion strains, locus YLL026W, active compounds read low 0.993 | S. cerevisiae deletion strains, locus YLL041C, strain sdh2, active compounds read low 1 | S. cerevisiae deletion strains, locus YLR027C, strain aat2, active compounds read low 0.994 | S. cerevisiae deletion strains, locus YLR039C, strain RIC1, active compounds read low 1.04 | S. cerevisiae deletion strains, locus YLR058C, strain SHM2, active compounds read low 0.999 | S. cerevisiae deletion strains, locus YLR102C, strain apc9, active compounds read low 1.04 | S. cerevisiae deletion strains, locus YLR113W, strain HOG1, active compounds read low 0.978 | S. cerevisiae deletion strains, locus YLR221C, strain rsa3, active compounds read low 0.96 | S. cerevisiae deletion strains, locus YLR258W, strain gsy2, active compounds read low 0.99 | S. cerevisiae deletion strains, locus YLR262C, strain YPT6 (second series), active compounds read low 1.02 | S. cerevisiae deletion strains, locus YLR262C, strain YPT6, active compounds read low 1.05 | S. cerevisiae deletion strains, locus YLR268W, strain sec22, active compounds read low 1.05 | S. cerevisiae deletion strains, locus YLR320W, strain mms22, active compounds read low 0.959 | S. cerevisiae deletion strains, locus YLR330W, strain CHS5, active compounds read low 1.01 | S. cerevisiae deletion strains, locus YLR342W, strain FKS1 (second series), active compounds read low 0.996 | S. cerevisiae deletion strains, locus YLR342W, strain FKS1, active compounds read low 0.989 | S. cerevisiae deletion strains, locus YLR357W, strain rsc2, active compounds read low 0.971 | S. cerevisiae deletion strains, locus YLR370C, strain arc18, active compounds read low 0.991 | S. cerevisiae deletion strains, locus YLR371W, strain rom2, active compounds read low 1.01 | S. cerevisiae deletion strains, locus YLR384C, strain iki3, active compounds read low 0.969 | S. cerevisiae deletion strains, locus YLR418C, strain cdc73, active compounds read low 1.01 | S. cerevisiae deletion strains, locus YML016C, strain PPZ1, active compounds read low 1 | S. cerevisiae deletion strains, locus YML032C, strain rad52, active compounds read low 1.01 | S. cerevisiae deletion strains, locus YML120C, strain ndi1, active compounds read low 1.01 | S. cerevisiae deletion strains, locus YML124C, strain tub3, active compounds read low 1.02 | S. cerevisiae deletion strains, locus YMR058W, strain fet3, active compounds read low 0.992 | S. cerevisiae deletion strains, locus YMR078C, strain ctf18, active compounds read low 1.06 | S. cerevisiae deletion strains, locus YMR125W, strain sto1, active compounds read low 1.01 | S. cerevisiae deletion strains, locus YMR129W, active compounds read low 0.997 | S. cerevisiae deletion strains, locus YMR205C, strain PFK2, active compounds read low 0.984 | S. cerevisiae deletion strains, locus YMR223W, strain ubp8, active compounds read low 1.01 | S. cerevisiae deletion strains, locus YMR231W, strain pep5, active compounds read low 0.977 | S. cerevisiae deletion strains, locus YMR263W, strain SAP30, active compounds read low 1 | S. cerevisiae deletion strains, locus YMR307W, strain GAS1, active compounds read low 1.01 | S. cerevisiae deletion strains, locus YNL067W, strain RPL9B, active compounds read low 1.01 | S. cerevisiae deletion strains, locus YNL071W, strain lat1, active compounds read low 1 | S. cerevisiae deletion strains, locus YNL153C, strain GIM3, active compounds read low 0.99 | S. cerevisiae deletion strains, locus YNL183C, strain NPR1, active compounds read low 0.908 | S. cerevisiae deletion strains, locus YNL209W, strain ssb2, active compounds read low 0.995 | S. cerevisiae deletion strains, locus YNL233W, strain BNI4, active compounds read low 1.02 | S. cerevisiae deletion strains, locus YNL248C, strain rpa49, active compounds read low 0.902 | S. cerevisiae deletion strains, locus YNL250W, strain rad50, active compounds read low 1.03 | S. cerevisiae deletion strains, locus YNL271C, strain bni1, active compounds read low 1.04 | S. cerevisiae deletion strains, locus YNL298W, strain CLA4, active compounds read low 1.03 | S. cerevisiae deletion strains, locus YNL307C, strain MCK1, active compounds read low 1.05 | S. cerevisiae deletion strains, locus YNL322C, strain KRE1 (second series), active compounds read low 0.985 | S. cerevisiae deletion strains, locus YNR049C, strain mso1, active compounds read low 0.978 | S. cerevisiae deletion strains, locus YNR052C, strain pop2, active compounds read low 1.02 | S. cerevisiae deletion strains, locus YOL012C, strain htz1 1.16 | S. cerevisiae deletion strains, locus YOL147C, strain pex11, active compounds read low 1.04 | S. cerevisiae deletion strains, locus YOR001W, strain rrp6, active compounds read low 0.994 | S. cerevisiae deletion strains, locus YOR061W, strain CKA2, active compounds read low 1.01 | S. cerevisiae deletion strains, locus YOR069W, strain VPS5, active compounds read low 1 | S. cerevisiae deletion strains, locus YOR070C, strain gyp1, active compounds read low 0.991 | S. cerevisiae deletion strains, locus YOR080W, strain dia2, active compounds read low 0.99 | S. cerevisiae deletion strains, locus YOR083W, strain WHI5, active compounds read low 0.998 | S. cerevisiae deletion strains, locus YOR106W, strain vam3, active compounds read low 1.01 | S. cerevisiae deletion strains, locus YOR136W, strain idh2, active compounds read low 1.02 | S. cerevisiae deletion strains, locus YOR144C, strain elg1, active compounds read low 1.03 | S. cerevisiae deletion strains, locus YOR184W, strain ser1, active compounds read low 1.05 | S. cerevisiae deletion strains, locus YOR231W, strain MKK1, active compounds read low 0.982 | S. cerevisiae deletion strains, locus YOR265W, strain rbl2, active compounds read low 0.984 | S. cerevisiae deletion strains, locus YOR270C, strain vph1, active compounds read low 0.987 | S. cerevisiae deletion strains, locus YOR290C, strain snf2, active compounds read low 1 | S. cerevisiae deletion strains, locus YOR316C, strain cot1, active compounds read low 1.04 | S. cerevisiae deletion strains, locus YPL051W, strain arl3, active compounds read low 0.977 | S. cerevisiae deletion strains, locus YPL055C, strain LGE1, active compounds read low 1.03 | S. cerevisiae deletion strains, locus YPL078C, strain atp4, active compounds read low 1 | S. cerevisiae deletion strains, locus YPL106C, strain sse1, active compounds read low 1.02 | S. cerevisiae deletion strains, locus YPL240C, strain hsp82, active compounds read low 0.984 | S. cerevisiae deletion strains, locus YPL241C, strain CIN2, active compounds read low 1 | S. cerevisiae deletion strains, locus YPL256C, strain CLN2, active compounds read low 0.965 | S. cerevisiae deletion strains, locus YPR119W, strain clb2, active compounds read low 1.06 | S. cerevisiae deletion strains, locus YPR141C, strain kar3, active compounds read low 1.03 | S. cerevisiae deletion strains, locus YPR163C, strain tif3, active compounds read low 1.02 | S. cerevisiae deletion strains, locus YPR167C, strain met16, active compounds read low 1.02 | S. cerevisiae deletion strains, strain wtn01, active compounds read low 1.04 | S. cerevisiae strains, strain wild type, active compounds read low 1.01
